Shown are actives, neighbours in structure and some others; about 7.5% of the full set was active somewhere.
B2AR arrestin – agonists driving beta-arrestin recruitment to human beta2-adrenergic receptor; actives 0.02% (n = 330,000); P07550; AID 492947; beta-arrestin recruitment to beta2AR, cell-based reporter; Potency, µM (doses to about 46.1 µM), actives largely listed as activators; note: nearly all actives have a fitted effect of over 65% in size
Target sequence (P07550 whole entry, looked up): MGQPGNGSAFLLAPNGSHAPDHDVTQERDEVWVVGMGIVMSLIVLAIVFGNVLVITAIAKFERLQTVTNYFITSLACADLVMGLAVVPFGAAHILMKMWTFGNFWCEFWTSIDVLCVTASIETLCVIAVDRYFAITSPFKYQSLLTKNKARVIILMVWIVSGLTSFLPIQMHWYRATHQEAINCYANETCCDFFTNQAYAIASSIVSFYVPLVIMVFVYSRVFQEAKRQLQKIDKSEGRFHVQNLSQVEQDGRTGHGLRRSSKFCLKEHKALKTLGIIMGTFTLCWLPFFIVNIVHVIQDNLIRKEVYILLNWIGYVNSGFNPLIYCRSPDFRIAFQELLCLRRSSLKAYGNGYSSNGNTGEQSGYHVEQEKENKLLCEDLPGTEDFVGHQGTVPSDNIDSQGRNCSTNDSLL
TSHR antag – blocks TSH signaling through the human TSH receptor; actives 0.2% (n = 330,000); activity change, negative = inhibition, % at 11.5 µM; TSHR-expressing cells, TSH-stimulated cAMP HTRF, 2 h; hits give low values; P16473;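 active = activity change below a set negative limit, meaning inhibition stronger than a set level, cut at about -70% in these data; inconclusive = activity change between two set negative limits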
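Competitive HTRF cAMP read-out (cryptate anti-cAMP antibody, cAMP-d2; 30 min, room temperature) in freshly harvested TSHR cells. Compounds added before TSH at EC80 (4nM final), followed by 2 hours' incubation at 37 deg C.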
VP16 counter – Gal4-VP16 reporter inhibition counter-screen. actives 3.5% (n = 310,000). Drosophila S2 Gal4-VP16 UAS-luciferase, luminescence, 20 h. Potency, µM (series often up to 53.6 µM), hits mostly inhibitors;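 note: Gal4-VP16 expression switched on by copper sulfate through the metallothionein promoter; nearly all actives have a fitted effect of over 50% in size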
RORgamma inh – blocks mouse ROR gamma transcriptional activity; P51450; Drosophila S2 Gal4-RORgamma UAS-luciferase reporter, 20 h; Potency, µM (highest dose often 53.6 µM), most hits filed as inhibitors; actives 5.4% (n = 310,000); note: nearly all actives have a fitted effect of over 60% in size
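Read-out: Photinus luciferase luminescence; inhibitors lower reporter signal. Insect Schneider cells with Gal4-ROR gamma fusion under metallothionein promoter, UAS reporter; 700 uM final copper sulfate induction, 20 hr, ambient temperature.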
ELG1 DNA repair – blocks ELG1-dependent DNA repair in HEK293T cells. HEK293T ELG1-luciferase reporter, luminescence, 16 h; DNA damage induced by 5-fluorouridine. Potency, µM (highest dose often 46.1 µM), actives largely listed as inhibitors. actives 2.3% (n = 330,000); note: nearly all actives have a fitted effect of over 55% in size
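5-Fluorouridine DNA damage + compound/DMSO, 2,000 cells/well, 16 h, 37 °C/5% CO2. ONE-Glo, 30 min RT, luminescence. Readout = decrease in reporter signal.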
Each line names hits and unclear results; the compound was inactive in the other large screens. Unless noted, calls come from the whole dose curve; as a rule, active = well fitted curve in the direction sought with a large enough effect; inconclusive = small, poorly fitted or top-dose-only effect, or another doubt; inactive = no such curve, though single readings can be large; an effect the other way counts as inactive or inconclusive.

O=C(Nc1cccc(S(=O)(=O)NC2=NCCCCC2)c1)c1cc(-c2ccccc2Cl)nc2ccccc12	ELG1 DNA repair 23µM
Cc1cc(C)c2[nH]c(=O)c(CN(Cc3cccs3)C(=S)NCc3ccco3)cc2c1	ELG1 DNA repair 21µM
O=C(COc1ccc(Br)cc1Br)NC(=S)Nc1cccc(CO)c1	VP16 counter 8.91µM, RORgamma inh 1.41µM, ELG1 DNA repair inconclusive
COc1ccccc1NC(=S)N(CCCN(C)C)Cc1cc2cc3c(cc2[nH]c1=O)OCO3	none
COc1ccc(-c2cc(C(F)F)nn2-c2ccc(S(N)(=O)=O)cc2)cc1F	none (no result: B2AR arrestin, TSHR antag, ELG1 DNA repair)
CN(Cc1nc(Cc2ccccc2F)no1)[C@@H]1CS(=O)(=O)C[C@H]1O	none
CCCN1C(=O)S/C(=C\c2ccc(N3CCOCC3)o2)C1=O	VP16 counter 4.5µM, RORgamma inh 5.6µM, ELG1 DNA repair inconclusive
CCn1c(SCC(=O)Nc2ccc(C(C)=O)cc2)nc2nc3c(cc2c1=O)CCCC3	VP16 counter inconclusive, RORgamma inh inconclusive, ELG1 DNA repair inconclusive
O=CN1N=C(c2ccccc2)CC1c1ccc(Cl)cc1 (centres undefined)	none
COC1=CC(=O)C=C(OC)C1=O	VP16 counter 4.5µM, RORgamma inh 2.8µM (no result: B2AR arrestin, TSHR antag, ELG1 DNA repair)
CCOC(=O)N1CCC(Nc2ncnc3c2cnn3-c2ccc(Cl)cc2)CC1	RORgamma inh 8.9µM, ELG1 DNA repair inconclusive
COc1ccc(OCC(O)Cn2c(Nc3cccc(C)c3)nc3c2c(=O)n(C)c(=O)n3C)cc1 (centres undefined)	ELG1 DNA repair 18µM
C/C(CC(=O)NCc1ccco1)=N\NC(=O)Cc1ccc(-c2ccccc2)cc1	none
O=C(C[C@H]1C/C=C\C[C@@H](Cc2ccc(F)cc2)C(=O)O[C@@H](c2ccccc2)CNC1=O)NCCO	none (no result: VP16 counter, RORgamma inh)
Cc1cc(C)c2[nH]c(C)c(CN3CCCCCC3)c(=O)c2c1	none
CCc1ccc(C(=O)NNC(=O)c2ccc(=O)n(C)n2)cc1	none
Cc1ccc2cccc(OC(=O)/C=C\c3ccccc3)c2n1	none
CCN1C(=O)[C@H]2[C@H]3[C@H](O)[C@H](O)C/C(=N/O[C@@H](C)CN4CCCCc5nc(C)c(C)cc54)[C@@H]3CC[C@@H]2C1=O	none (no result: B2AR arrestin, TSHR antag, ELG1 DNA repair)
CC(=O)Nc1ccc(S(=O)(=O)NCCSCc2cccc(Cl)c2)cc1	none
COc1ccc(/C=N/n2c(-c3ccco3)nc3ccccc3c2=O)cc1	ELG1 DNA repair inconclusive
COCCn1c(=O)c(-c2ccc(OC)cc2)nc2cnc(N3CCOCC3)nc21	none (no result: B2AR arrestin, TSHR antag, ELG1 DNA repair)
CCC(=O)NC(=S)N1CCN(c2ccc([N+](=O)[O-])cc2Cl)CC1	VP16 counter 15.8µM, RORgamma inh 3.98µM, ELG1 DNA repair inconclusive
CC(=O)c1ccc(NS(=O)(=O)c2ccc(C)cc2)cc1	none
CC1=CC(C)(C)Nc2ccc(OC(=O)C(C)N3C(=O)c4ccccc4C3=O)cc21 (centres undefined)	VP16 counter 11µM, RORgamma inh inconclusive
Cc1cc(C(=O)O)ccc1N/C=C1\CCCC(C)C1=O (centres undefined)	VP16 counter 3.5µM, RORgamma inh 3.5µM, ELG1 DNA repair inconclusive
S=c1[nH]nc(CCc2ccccc2)n1Cc1ccccc1	VP16 counter 5µM, RORgamma inh 2.2µM
Cc1cc(NC(=O)c2ccc3c(c2)OCCO3)no1	VP16 counter 7.1µM, RORgamma inh 10µM, ELG1 DNA repair inconclusive
O=C(O)c1ccc(N2CCN(Cc3ccc4c(c3)OCO4)CC2)c([N+](=O)[O-])c1	none
COc1ccc(OCc2cccc(C(=O)O)c2)cc1	VP16 counter inconclusive, RORgamma inh 1.8µM, ELG1 DNA repair inconclusive
CC(=O)c1cccc(S(=O)(=O)Nc2cc(C(F)(F)F)ccc2N2CCOCC2)c1	none (no result: VP16 counter, RORgamma inh)
CNC(CC(=O)c1ccc([N+](=O)[O-])cc1)C(Cl)(Cl)Cl (centres undefined)	VP16 counter 13µM, RORgamma inh inconclusive
C=CCn1cnc2c(c1=O)c1nc3ccccc3nc1n2/N=C/c1cccc(OC)c1OC	ELG1 DNA repair 3.3µM
O=C(O)c1cccc(COc2ccc3c(c2)CCC3)c1	ELG1 DNA repair inconclusive
O=C(NC(=S)Nc1ccc(CN2CCOCC2)cc1)c1ccc(-c2ccc(Br)cc2)o1	ELG1 DNA repair inconclusive
COc1cccc(CNC(=O)CCCn2ccc3cc(S(=O)(=O)N4CCCC4)ccc32)c1	ELG1 DNA repair 23µM
COC(=O)N1CCC2(CCN(Cc3ccccc3OC)CC2)CC1	none (no result: B2AR arrestin, TSHR antag, ELG1 DNA repair)
COc1ccccc1C(=O)NNC(=O)c1nn(Cc2ccccc2)c(=O)c2ccccc12	VP16 counter inconclusive, RORgamma inh 6.3µM, ELG1 DNA repair inconclusive
CCN(CC)CCn1c2ccccc2c2n[nH]c(=S)nc21	none (no result: VP16 counter, RORgamma inh)
CC(=O)OCCBr	none (no result: B2AR arrestin, TSHR antag, ELG1 DNA repair)
Cn1c(-c2cc(Br)ccc2O)n[nH]c1=S	VP16 counter inconclusive, RORgamma inh inconclusive
CN(CC(=O)Nc1ccc(Cl)c(C(F)(F)F)c1)C(=O)CCCc1nc2ccccc2c(=O)[nH]1	ELG1 DNA repair 11µM (no result: VP16 counter, RORgamma inh)
COc1cc(OC)cc(C2=NC3(CCC(C)CC3)NC2=S)c1 (centres undefined)	RORgamma inh 1.4µM, ELG1 DNA repair inconclusive
COc1ccc(C2CC(=O)Oc3cc(C)c(Cl)cc32)cc1 (centres undefined)	none
CCCCCCCCCCCCCCC[C@H](O)[C@H](N)CO	VP16 counter inconclusive, RORgamma inh inconclusive (no result: B2AR arrestin, ELG1 DNA repair)
c1ccc(Nc2nc(Nc3ccccc3)nc(N3CCNCC3)n2)cc1	none
COC(=O)C1=C(C(=O)OC)[C@@H]2N(Cc3ccccc3)c3ccccc3[C@@]23C[C@@H](C(=O)OC)N(C(=O)NCc2ccccc2)C3=C1	none (no result: B2AR arrestin, TSHR antag, ELG1 DNA repair)
[O]=[Bi][O]C(=O)[O][Bi]=[O]	none (no result: B2AR arrestin, TSHR antag, ELG1 DNA repair)
O=C(CSc1nnc(Cc2ccccc2)n1Cc1ccco1)NC12CC3CC(CC(C3)C1)C2	RORgamma inh inconclusive, ELG1 DNA repair inconclusive
O=C(CN1C2CCCC1CC(NC(=O)C1CCCCC1)C2)NCc1ccc(F)cc1 (centres undefined)	VP16 counter inconclusive, ELG1 DNA repair 12µM
Cn1nnc(NC(=S)NC(=O)c2ccc(-c3ccc(Br)cc3)o2)n1	VP16 counter 5µM, RORgamma inh 0.71µM
CC(C)c1ccc(/C=C2\SC(=O)N(CC(=O)NC3CCS(=O)(=O)C3)C2=O)cc1 (centres undefined)	VP16 counter 7.08µM, RORgamma inh inconclusive, ELG1 DNA repair inconclusive
CC(C)C[C@H](NC(=O)N1CC(=O)Nc2ccccc21)C(=O)N[C@@H](Cc1ccccc1)C(=O)O	none
C=Cn1cc[n+](CC(=O)c2ccc(OC)cc2)c1	none

Source: PubChem
